# What was measured:
# Experiment in all cases: DAPPL (digital affinity profiling via proximity ligation, sequencing); 10 mM Tris-HCl pH 7.5, 50 mM NaCl, 1 mM DTT, 4% glycerol, room temperature, 30 min; GST-TFs on glutathione beads, 16-mer random dsDNA library, 0.1% formaldehyde crosslink after washing; high values mean tight binding
# FEV = biological target: T1, FEV (Homo sapiens, UniProt Q99581 1-238); details: protein: recombinant; tags: N-terminal GST; dsDNA, one strand shown
# T1 sequence: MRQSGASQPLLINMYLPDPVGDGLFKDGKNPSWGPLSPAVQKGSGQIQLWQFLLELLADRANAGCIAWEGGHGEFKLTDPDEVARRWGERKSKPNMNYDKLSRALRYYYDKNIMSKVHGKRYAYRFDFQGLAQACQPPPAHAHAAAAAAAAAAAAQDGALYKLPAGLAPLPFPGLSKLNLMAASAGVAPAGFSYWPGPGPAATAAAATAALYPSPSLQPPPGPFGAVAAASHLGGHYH
# Summary of the method: (§1)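 Sequencing on an Illumina NextSeq500 followed washing, crosslinking with 0.1% formaldehyde, proximity ligation (BsaI/T4 ligase, 1 h, 37 °C) and PCR amplification of pools that had been incubated for 30 min at room temperature with 200 nmole of a random double-stranded 16-mer DNA library in Tris/NaCl/DTT/glycerol buffer. Each pool held DNA-barcoded human transcription factors, expressed in yeast as GST fusions and captured on glutathione beads, plus a tag-only sample. Binding signal is a hexamer's read frequency for a factor divided by its frequency in the tag-only sample.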
# ETV5 = ETV5 (Homo sapiens, UniProt P41161 1-510); details: protein: recombinant; tags: N-terminal GST; dsDNA, one strand shown
# Sequence of ETV5 (P41161 whole entry): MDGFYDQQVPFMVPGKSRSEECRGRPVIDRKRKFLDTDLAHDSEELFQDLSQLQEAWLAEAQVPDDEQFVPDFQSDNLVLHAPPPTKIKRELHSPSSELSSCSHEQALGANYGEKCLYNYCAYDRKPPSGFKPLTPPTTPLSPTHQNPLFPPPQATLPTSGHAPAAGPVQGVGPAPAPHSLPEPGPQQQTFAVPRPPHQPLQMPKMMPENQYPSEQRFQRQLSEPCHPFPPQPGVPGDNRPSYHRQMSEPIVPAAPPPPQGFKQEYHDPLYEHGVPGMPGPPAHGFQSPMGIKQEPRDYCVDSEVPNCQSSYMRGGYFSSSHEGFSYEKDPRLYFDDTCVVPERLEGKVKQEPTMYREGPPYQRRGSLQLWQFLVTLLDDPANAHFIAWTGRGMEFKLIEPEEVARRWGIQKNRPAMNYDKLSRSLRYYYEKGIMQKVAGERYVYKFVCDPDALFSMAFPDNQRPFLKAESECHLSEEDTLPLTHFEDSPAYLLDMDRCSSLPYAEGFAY
# Summary of the method: as §1
# HSF1 = HSF1 (Homo sapiens, UniProt Q00613 1-529); details: protein: recombinant; tags: N-terminal GST; chain copies: 3; dsDNA, one strand shown
# Sequence of HSF1 (Q00613 whole entry): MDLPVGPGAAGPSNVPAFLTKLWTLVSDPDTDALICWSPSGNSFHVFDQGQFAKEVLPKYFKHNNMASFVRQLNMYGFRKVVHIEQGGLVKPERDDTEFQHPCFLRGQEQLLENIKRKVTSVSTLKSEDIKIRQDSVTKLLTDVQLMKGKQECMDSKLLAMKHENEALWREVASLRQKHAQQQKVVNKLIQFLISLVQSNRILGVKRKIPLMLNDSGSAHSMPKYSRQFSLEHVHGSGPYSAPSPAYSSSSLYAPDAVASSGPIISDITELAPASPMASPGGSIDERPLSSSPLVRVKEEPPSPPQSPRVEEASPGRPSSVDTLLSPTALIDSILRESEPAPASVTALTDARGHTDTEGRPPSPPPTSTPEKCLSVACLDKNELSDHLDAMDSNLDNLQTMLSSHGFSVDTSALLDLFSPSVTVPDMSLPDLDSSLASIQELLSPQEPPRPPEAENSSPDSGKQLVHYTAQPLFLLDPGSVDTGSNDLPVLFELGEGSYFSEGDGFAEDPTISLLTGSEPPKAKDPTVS
# Summary of the method: as §1
# SPIC = biological target: T2, SPIC (Homo sapiens, UniProt Q8N5J4 1-248); details: protein: recombinant; tags: N-terminal GST; dsDNA, one strand shown
# T2 sequence: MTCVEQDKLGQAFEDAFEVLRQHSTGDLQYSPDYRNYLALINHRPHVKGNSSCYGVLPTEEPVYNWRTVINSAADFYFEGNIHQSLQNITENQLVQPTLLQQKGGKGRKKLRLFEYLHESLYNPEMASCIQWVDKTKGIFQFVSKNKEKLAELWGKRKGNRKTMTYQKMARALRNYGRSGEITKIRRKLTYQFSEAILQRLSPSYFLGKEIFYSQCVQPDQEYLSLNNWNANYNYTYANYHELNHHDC
# Summary of the method: as §1
# ELF4 = ELF4 (Homo sapiens, UniProt Q99607 1-663); details: protein: recombinant; tags: N-terminal GST; dsDNA, one strand shown
# Sequence of ELF4 (Q99607 whole entry): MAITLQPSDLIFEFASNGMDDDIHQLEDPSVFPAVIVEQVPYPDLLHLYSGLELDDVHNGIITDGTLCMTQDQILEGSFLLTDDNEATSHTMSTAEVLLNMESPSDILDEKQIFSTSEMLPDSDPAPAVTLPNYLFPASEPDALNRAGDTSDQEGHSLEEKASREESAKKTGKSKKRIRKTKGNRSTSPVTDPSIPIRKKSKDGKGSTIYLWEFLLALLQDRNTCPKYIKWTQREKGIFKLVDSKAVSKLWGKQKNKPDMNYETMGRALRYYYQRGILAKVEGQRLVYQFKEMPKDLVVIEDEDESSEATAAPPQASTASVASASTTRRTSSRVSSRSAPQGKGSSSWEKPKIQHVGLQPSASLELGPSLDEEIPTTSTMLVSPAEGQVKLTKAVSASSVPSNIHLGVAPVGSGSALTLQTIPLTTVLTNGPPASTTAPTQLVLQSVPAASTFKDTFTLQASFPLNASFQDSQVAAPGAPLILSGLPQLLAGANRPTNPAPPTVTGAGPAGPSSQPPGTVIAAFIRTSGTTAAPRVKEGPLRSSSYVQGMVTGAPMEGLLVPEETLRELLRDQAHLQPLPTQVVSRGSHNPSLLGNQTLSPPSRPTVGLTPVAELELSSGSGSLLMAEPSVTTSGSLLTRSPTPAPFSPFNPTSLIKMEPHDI
# Summary of the method: as §1
# ELK4 = biological target: T3, ELK4 (Homo sapiens, UniProt P28324-2 1-405); details: protein: recombinant; tags: N-terminal GST; dsDNA, one strand shown
# T3 sequence: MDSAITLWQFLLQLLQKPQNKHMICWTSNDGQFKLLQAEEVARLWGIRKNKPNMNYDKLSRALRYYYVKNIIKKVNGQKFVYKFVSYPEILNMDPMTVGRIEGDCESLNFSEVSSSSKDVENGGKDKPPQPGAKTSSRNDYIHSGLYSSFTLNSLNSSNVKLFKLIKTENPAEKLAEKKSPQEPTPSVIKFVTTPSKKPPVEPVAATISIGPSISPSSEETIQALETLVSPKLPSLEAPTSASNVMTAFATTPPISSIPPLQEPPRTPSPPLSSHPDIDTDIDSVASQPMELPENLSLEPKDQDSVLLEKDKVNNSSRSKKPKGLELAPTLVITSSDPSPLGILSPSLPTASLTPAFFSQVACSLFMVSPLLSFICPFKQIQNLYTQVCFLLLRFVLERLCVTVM
# Summary of the method: as §1
# ETV2 = biological target: T4, ETV2 (Homo sapiens, UniProt O00321 1-342); details: protein: recombinant; tags: N-terminal GST; dsDNA, one strand shown
# T4 sequence: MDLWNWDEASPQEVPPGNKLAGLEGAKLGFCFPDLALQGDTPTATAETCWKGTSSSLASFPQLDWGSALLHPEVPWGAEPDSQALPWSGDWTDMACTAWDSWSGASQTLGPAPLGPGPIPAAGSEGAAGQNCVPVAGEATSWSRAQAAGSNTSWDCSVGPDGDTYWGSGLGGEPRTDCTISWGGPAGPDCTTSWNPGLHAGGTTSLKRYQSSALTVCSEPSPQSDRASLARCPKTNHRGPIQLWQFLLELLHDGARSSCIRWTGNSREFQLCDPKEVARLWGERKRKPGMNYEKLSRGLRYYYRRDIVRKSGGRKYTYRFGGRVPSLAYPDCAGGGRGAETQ
# Summary of the method: as §1
# ELF3 = biological target: T5, ELF3 (Homo sapiens, UniProt P78545 1-371); details: protein: recombinant; tags: N-terminal GST; dsDNA, one strand shown
# T5 sequence: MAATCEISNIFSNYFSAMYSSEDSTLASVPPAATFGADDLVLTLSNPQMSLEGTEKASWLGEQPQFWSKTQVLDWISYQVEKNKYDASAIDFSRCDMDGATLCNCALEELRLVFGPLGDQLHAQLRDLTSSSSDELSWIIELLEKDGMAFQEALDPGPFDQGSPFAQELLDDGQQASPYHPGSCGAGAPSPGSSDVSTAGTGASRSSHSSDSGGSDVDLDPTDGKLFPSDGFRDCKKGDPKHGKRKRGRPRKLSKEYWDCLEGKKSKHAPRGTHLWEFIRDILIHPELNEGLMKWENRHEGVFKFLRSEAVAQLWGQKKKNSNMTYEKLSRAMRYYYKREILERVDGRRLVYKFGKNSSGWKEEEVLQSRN
# Summary of the method: as §1
# CRX = CRX (Homo sapiens, UniProt O43186 1-299); details: protein: recombinant; tags: N-terminal GST; dsDNA, one strand shown
# Sequence of CRX (O43186 whole entry): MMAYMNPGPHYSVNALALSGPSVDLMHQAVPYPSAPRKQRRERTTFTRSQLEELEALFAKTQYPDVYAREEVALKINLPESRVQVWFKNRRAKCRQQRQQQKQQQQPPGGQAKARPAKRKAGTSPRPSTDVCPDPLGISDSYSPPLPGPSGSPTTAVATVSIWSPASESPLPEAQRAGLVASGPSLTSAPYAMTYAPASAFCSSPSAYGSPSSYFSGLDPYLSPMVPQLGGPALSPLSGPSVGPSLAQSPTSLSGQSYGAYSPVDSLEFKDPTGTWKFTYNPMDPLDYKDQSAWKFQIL
# Summary of the method: as §1
# ETV1 = ETV1 (Homo sapiens, UniProt P50549 1-477); details: protein: recombinant; tags: N-terminal GST; dsDNA, one strand shown
# Sequence of ETV1 (P50549 whole entry): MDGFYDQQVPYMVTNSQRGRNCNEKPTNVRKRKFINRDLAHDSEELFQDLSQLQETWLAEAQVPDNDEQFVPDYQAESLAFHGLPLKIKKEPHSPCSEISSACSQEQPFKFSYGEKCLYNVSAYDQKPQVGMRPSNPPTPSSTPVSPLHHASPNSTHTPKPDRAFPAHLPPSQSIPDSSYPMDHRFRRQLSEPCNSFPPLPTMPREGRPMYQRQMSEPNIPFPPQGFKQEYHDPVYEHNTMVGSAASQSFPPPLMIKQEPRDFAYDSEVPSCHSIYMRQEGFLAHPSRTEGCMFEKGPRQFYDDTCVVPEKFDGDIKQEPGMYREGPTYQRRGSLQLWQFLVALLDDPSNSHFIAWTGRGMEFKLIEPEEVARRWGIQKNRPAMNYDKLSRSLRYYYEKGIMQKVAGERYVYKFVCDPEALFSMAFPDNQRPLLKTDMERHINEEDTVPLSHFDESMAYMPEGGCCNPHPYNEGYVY
# Summary of the method: as §1
Sequence,binding signal (FEV),binding signal (ETV5),binding signal (HSF1),binding signal (SPIC),binding signal (ELF4),binding signal (ELK4),binding signal (ETV2),binding signal (ELF3),binding signal (CRX),binding signal (ETV1)
TGTGCT,"1.25 fold enrichment (6-mer frequency, TF over GST control)","1.18 fold enrichment (6-mer frequency, TF over GST control)","1.15 fold enrichment (6-mer frequency, TF over GST control)","1.35 fold enrichment (6-mer frequency, TF over GST control)","1.17 fold enrichment (6-mer frequency, TF over GST control)","1.17 fold enrichment (6-mer frequency, TF over GST control)","1.21 fold enrichment (6-mer frequency, TF over GST control)","1.27 fold enrichment (6-mer frequency, TF over GST control)","1.1 fold enrichment (6-mer frequency, TF over GST control)","1.18 fold enrichment (6-mer frequency, TF over GST control)"
CTCCTT,"1.75 fold enrichment (6-mer frequency, TF over GST control)","1.62 fold enrichment (6-mer frequency, TF over GST control)","1.61 fold enrichment (6-mer frequency, TF over GST control)","1.86 fold enrichment (6-mer frequency, TF over GST control)","1.8 fold enrichment (6-mer frequency, TF over GST control)","1.67 fold enrichment (6-mer frequency, TF over GST control)","1.7 fold enrichment (6-mer frequency, TF over GST control)","1.96 fold enrichment (6-mer frequency, TF over GST control)","1.57 fold enrichment (6-mer frequency, TF over GST control)","1.69 fold enrichment (6-mer frequency, TF over GST control)"
CTTGAT,"1.38 fold enrichment (6-mer frequency, TF over GST control)","1.43 fold enrichment (6-mer frequency, TF over GST control)","1.44 fold enrichment (6-mer frequency, TF over GST control)","1.41 fold enrichment (6-mer frequency, TF over GST control)","1.43 fold enrichment (6-mer frequency, TF over GST control)","1.43 fold enrichment (6-mer frequency, TF over GST control)","1.43 fold enrichment (6-mer frequency, TF over GST control)","1.38 fold enrichment (6-mer frequency, TF over GST control)","1.57 fold enrichment (6-mer frequency, TF over GST control)","1.29 fold enrichment (6-mer frequency, TF over GST control)"
TAGTTA,"1.07 fold enrichment (6-mer frequency, TF over GST control)","1.19 fold enrichment (6-mer frequency, TF over GST control)","1.26 fold enrichment (6-mer frequency, TF over GST control)","1.11 fold enrichment (6-mer frequency, TF over GST control)","1.15 fold enrichment (6-mer frequency, TF over GST control)","1.26 fold enrichment (6-mer frequency, TF over GST control)","1.09 fold enrichment (6-mer frequency, TF over GST control)","1.29 fold enrichment (6-mer frequency, TF over GST control)","1.54 fold enrichment (6-mer frequency, TF over GST control)","1.05 fold enrichment (6-mer frequency, TF over GST control)"
ATTGCG,"1.17 fold enrichment (6-mer frequency, TF over GST control)","1.24 fold enrichment (6-mer frequency, TF over GST control)","1.07 fold enrichment (6-mer frequency, TF over GST control)","1.29 fold enrichment (6-mer frequency, TF over GST control)","1.25 fold enrichment (6-mer frequency, TF over GST control)","1.14 fold enrichment (6-mer frequency, TF over GST control)","1.59 fold enrichment (6-mer frequency, TF over GST control)","1.29 fold enrichment (6-mer frequency, TF over GST control)","1.12 fold enrichment (6-mer frequency, TF over GST control)","1.29 fold enrichment (6-mer frequency, TF over GST control)"
TAGTTC,"1.28 fold enrichment (6-mer frequency, TF over GST control)","1.41 fold enrichment (6-mer frequency, TF over GST control)","1.45 fold enrichment (6-mer frequency, TF over GST control)","1.47 fold enrichment (6-mer frequency, TF over GST control)","1.43 fold enrichment (6-mer frequency, TF over GST control)","1.49 fold enrichment (6-mer frequency, TF over GST control)","1.4 fold enrichment (6-mer frequency, TF over GST control)","1.49 fold enrichment (6-mer frequency, TF over GST control)","1.23 fold enrichment (6-mer frequency, TF over GST control)","1.4 fold enrichment (6-mer frequency, TF over GST control)"
ACTATG,"1.21 fold enrichment (6-mer frequency, TF over GST control)","1.19 fold enrichment (6-mer frequency, TF over GST control)","1.09 fold enrichment (6-mer frequency, TF over GST control)","1.37 fold enrichment (6-mer frequency, TF over GST control)","1.26 fold enrichment (6-mer frequency, TF over GST control)","1.08 fold enrichment (6-mer frequency, TF over GST control)","1.24 fold enrichment (6-mer frequency, TF over GST control)","1.09 fold enrichment (6-mer frequency, TF over GST control)","1.02 fold enrichment (6-mer frequency, TF over GST control)","1.24 fold enrichment (6-mer frequency, TF over GST control)"
CCGATT,"1.37 fold enrichment (6-mer frequency, TF over GST control)","1.34 fold enrichment (6-mer frequency, TF over GST control)","1.94 fold enrichment (6-mer frequency, TF over GST control)","1.18 fold enrichment (6-mer frequency, TF over GST control)","1.41 fold enrichment (6-mer frequency, TF over GST control)","1.37 fold enrichment (6-mer frequency, TF over GST control)","1.27 fold enrichment (6-mer frequency, TF over GST control)","1.17 fold enrichment (6-mer frequency, TF over GST control)","2.69 fold enrichment (6-mer frequency, TF over GST control)","1.35 fold enrichment (6-mer frequency, TF over GST control)"

# Reference: article PMC7862700, “An all-to-all approach to the identification of sequence-specific readers for epigenetic DNA modifications on cytosine”
